Drawing on PubChem BioAssay AID540333 (Southern Research Specialized Biocontainment Screening …, 2011), this text covers CPE inhibition for 60 compounds.

Structures are written as SMILES. About 320 (3.2%) of roughly 10,000 compounds were called active. Many of the other results were omitted from the sample, so actives are more common in it than they were. Unmarked numbers belong to inactive results. No stated cut-off is given here; in the data, active means CPE inhibition mostly above about 9.1% (no sharp cut-off); inactive means mostly below about 7.2%.

This test is described as follows: Dengue virus cytopathic effect inhibitors, cell-based, CPE readout, HTS (AID 540333). The conditions noted are these: Dengue virus CPE inhibition in host cells, at 20 µM; stronger effect = higher value.
In the case of `COc1ccc(-c2c(-c3cc(OC)cc(OC)c3)n(C)c3ccc(-c4cccc5[nH]ccc45)cc23)cc1`, the CPE inhibition was 3.95%.

As to `CCOC(=O)NC(NC(=S)Nc1ccccc1OC)C(Cl)(Cl)Cl` (stereo not given), the CPE inhibition was 1.97%.

Regarding `COC(=O)C(C)Sc1ncnc2c1c(-c1ccccc1)cn2-c1ccc(OC)cc1` (stereo not given), the CPE inhibition is 2.83%.

With `c1nc(N2CCC3(CC2)OCCO3)c2[nH]cnc2n1`, the CPE inhibition result is “inactive”.

Regarding `O=C(COC(=O)Cc1c[nH]c2ccccc12)Nc1cccc2ccccc12`, the CPE inhibition is 0.635%.

With `CCCCn1c(=N)n(CCOc2ccc(C)cc2)c2ccccc21`, the CPE inhibition entry was “inactive”.

Take `O=C(Nc1ccc(Cl)cc1)c1cccc(N2C(=O)C3C4CCC(C4)C3C2=O)c1` (stereo not given): the CPE inhibition was 2.71%.

For the compound `O=C(c1cccc(NS(=O)(=O)c2ccc(F)c(F)c2)c1)N1CCN(Cc2ccccc2)CC1`, the CPE inhibition result is “inactive”.

Take `CCCCCCCCNC(=O)/C(C#N)=C/c1ccc(SC)cc1`: the CPE inhibition was 0.185%.

For `COc1cc(C2Nc3ccccc3C(=O)N2c2ccccc2)c(Br)cc1OCC(=O)O` (stereo not given), the CPE inhibition result was “inactive”.

Turning to `O=C(CN1CCCCCCC1)N/N=C/c1ccccc1F`, the CPE inhibition is 0.805%.

On to `CCN(CC)c1ccc(S(=O)(=O)Nc2cc(Cl)ccc2Cl)cc1NC(=S)NC(=O)C1CCCC1`, for which the CPE inhibition is 26.9% (active).

For the compound `COC(=O)CN1C(=S)N(Cc2ccccc2)C(=O)C1CC(=O)Nc1ccc(OC)cc1` (stereo not given), the CPE inhibition entry was “inactive”.

On to `CC(C)CNC(=O)c1ccccc1NC(=O)/C=C/c1cccc([N+](=O)[O-])c1`, for which the CPE inhibition entry was “inactive”.

Consider `CCOC(=O)[C@@H]1[C@H]2COc3cc(OC)ccc3[C@@H]2N2C(=O)N(c3ccccc3)C(=O)[C@]12C`, for which the CPE inhibition is 0.065%.

With `O=C(NC(=S)Nc1cccc(NC(=O)c2ccccc2)c1)c1cccc([N+](=O)[O-])c1`, the CPE inhibition was 0.91%.

For the compound `CCOc1cc(/C=C/c2cc(C(=O)O)c3ccccc3n2)ccc1O`, the CPE inhibition is 0.055%.

For the compound `COC(=O)CNC(c1ccccc1)c1cc(C)ccc1NC(=O)c1cccc(Cl)c1` (stereo not given), the CPE inhibition was 3.54%.

For the compound `O=C1CSC(=S)N1N=C1CCCCCC1`, the CPE inhibition result was “inactive”.

Take `O=c1c2ccccc2cnn1Cc1n[nH]c(=S)n1-c1ccccc1`: the CPE inhibition was 0.01%.

Consider `COc1ccc(C(=O)/C(C#N)=N/Nc2ccccc2[N+](=O)[O-])cc1`, for which the CPE inhibition was 1.92%.

`CNC(=S)N(CCc1ccc(OC)c(OC)c1)Cc1cc2c(C)cc(C)cc2[nH]c1=O`: the CPE inhibition entry was “inactive”.

For `O=C(COC(=O)c1ccccc1-c1nc2ccccc2s1)NC1CCS(=O)(=O)C1` (stereo not given), the CPE inhibition entry is “inactive”.

With `Cc1nn(-c2ccccc2)c(N2CCCC2)c1/C=N/NC(=O)c1cc(-c2ccccc2)nc2ccccc12`, the CPE inhibition is 2.99%.

For the compound `NS(=O)(=O)c1ccc(NC(=S)N2CCN(c3cccc(Cl)c3)CC2)cc1`, the CPE inhibition is 1.62%.

Turning to `CCC(=O)NC(c1ccccc1Cl)c1c(O)ccc2ccccc12` (stereo not given), the CPE inhibition was 4.07%.

`O=C(COc1ccc(Cl)cc1)OCC(=O)N1CCCc2ccccc21`: the CPE inhibition entry was “inactive”.

In the case of `NNC(=O)c1ccc(COc2cccc3ccccc23)cc1`, the CPE inhibition was 0.845%.

Consider `CC(=O)c1ccc(N2Cc3ccccc3/C2=N\C(=O)Nc2ccccc2)cc1`, for which the CPE inhibition is 1.88%.

As to `Cc1ccc(NC(=S)NC(C)CCc2ccccc2)cc1C` (stereo not given), the CPE inhibition was 19.3% (active).

For `CCOc1cc2c3c(c1)C1(C(=O)N3C(C)(C)CC2C)C(C#N)=C(N)N2C(=C1C#N)Nc1ccccc12` (stereo not given), the CPE inhibition is 2.12%.

As for `COc1ccc(NS(=O)(=O)c2ccc(OC)c(NC(=O)CCC3CCCCC3)c2)cc1`, the CPE inhibition is 0.695%.

Turning to `Cc1ccc(CCc2nnc(SCC(=O)Nc3ccccc3Cl)n2-c2ccccc2)o1`, the CPE inhibition is 0.905%.

Regarding `O=C(c1ccc(COc2ccc(Br)cc2)o1)N1N=C(C(F)F)CC1(O)C(F)F` (stereo not given), the CPE inhibition is 2.42%.

Consider `Cc1ccc(S(=O)(=O)N(C)Cc2ccc(C(=O)N/N=C/c3ccc(OC(F)F)cc3OC(F)F)cc2)cc1`, for which the CPE inhibition is 2.12%.

Consider `Cc1cc(C(=O)N2CCN(c3ccc([N+](=O)[O-])cc3)CC2)no1`, for which the CPE inhibition entry is “inactive”.

Turning to `CCNC(=S)N/N=C(\C)c1cc2ccccc2o1`, the CPE inhibition is 0.995%.

As to `CN(/N=C/c1cc([N+](=O)[O-])ccc1O)c1ccccc1`, the CPE inhibition is 1.04%.

Take `Cc1ccc(OCC(=O)Nc2ccccc2Sc2ccc(Cl)cc2)c([N+](=O)[O-])n1`: the CPE inhibition is 13.9% (active).

For the compound `N#Cc1ccc(C(=O)Nc2cc(S(=O)(=O)Nc3ccc(Cl)cc3)ccc2N2CCCCC2)cc1`, the CPE inhibition is 7.53% (active).

For `CCCCNC(=O)c1onc(CSc2cccc(OC)c2)c1C(=O)NCCCC`, the CPE inhibition is 20.1% (active).

`O=C(COC(=O)c1oc2ccccc2c1COc1ccccc1)NCCN1C(=O)CSC1=O`: the CPE inhibition was 1.47%.

Turning to `Cc1cc(C)n(C(=O)c2ccc([N+](=O)[O-])cc2[N+](=O)[O-])n1`, the CPE inhibition is 0.325%.

For `C#CCN(C(=O)Nc1ccccc1)c1ccccc1`, the CPE inhibition entry is “inactive”.

Consider `COc1ccc(NS(=O)(=O)c2ccc(N3CCOCC3)c(NC(=O)c3ccc(OC)cc3)c2)cc1`, for which the CPE inhibition entry is “inactive”.

For the compound `CC1(C)C(C=C(Cl)Cl)C1C(=O)N(Cc1cccc(Cl)c1)C1CCS(=O)(=O)C1` (stereo not given), the CPE inhibition is 0.525%.

Turning to `Cc1ccc(C)c(Nc2ncnc(N)c2[N+](=O)[O-])c1`, the CPE inhibition is 6.21%.

For `COCCCN(C(=S)Nc1cc(Cl)cc(Cl)c1)C(C)c1ccncc1` (stereo not given), the CPE inhibition was 16.4% (active).

For `S=C(Nc1ccc(Oc2ccc(NC(=S)NC3CCCCC3)cc2)cc1)NC1CCCCC1`, the CPE inhibition is 25.8% (active).

Take `CCN(Cc1ccccc1)c1ccc(/C=N/NC(=S)NC(C)C)cc1`: the CPE inhibition was 30.1% (active).

For `COc1ccc(-n2c(C)cc(/C=N/Nc3nc(N4CCOCC4)nc(N4CCOCC4)n3)c2C)cc1`, the CPE inhibition entry is “inactive”.

`O=C(Oc1ccccc1C(=O)Nc1ccccc1)c1ccccc1Br`: the CPE inhibition was 1.84%.

On to `Cc1[nH][nH]c(=O)c1C`, for which the CPE inhibition was 0.36%.

Take `O=C(Nc1ccc(N2C(=O)c3cccc4cccc(c34)C2=O)cc1)c1ccc(N2CCCCC2)c([N+](=O)[O-])c1`: the CPE inhibition is 2.95%.

Turning to `COc1ccc(OC)c(/C=C/C(=O)OCC(=O)Nc2cccc(Oc3ccccc3)c2)c1`, the CPE inhibition is 0.45%.

Turning to `Cc1cccc(NC(=S)N/N=C2/CCCCc3ccccc32)c1`, the CPE inhibition is 11.6% (active).

`COc1ccc(O)c(C(=O)c2cc(C(=O)NCCc3ccccc3)c(=O)n(CCc3ccccc3)c2)c1`: the CPE inhibition was 15.6% (active).

As for `CCN(C(=O)COC(=O)c1cc(NS(=O)(=O)c2ccc(Cl)c([N+](=O)[O-])c2)ccc1O)C1CCCCC1`, the CPE inhibition is 17.4% (active).

With `CN(C)S(=O)(=O)c1cccc(NC(=O)COC(=O)/C=C/c2ccco2)c1`, the CPE inhibition entry is “inactive”.

As for `COc1ccc2c(c1)C(=O)N1[C@H]3c4cc(C)ccc4OC[C@@H]3[C@H](c3ccccc3)[C@]1(C)C(=O)N2`, the CPE inhibition was 14.5% (active).
